Values joined by “and” are separate entries in the source; they are usually repeats but may differ in a detail not shown here. Equal values may be shown once. Records with an inconclusive call do not appear. Active and inactive are the calls of the source. Unless noted, calls follow the shape of the full dose curve.

Assay [1] is described as follows: Nuclear factor erythroid 2-related factor 2/antioxidant responsive element (Nrf2/ARE) small molecule agonists: qHTS cell viability counter screen in human keratinocytes (AID 1919968; active = well fitted curve in the direction sought with a large enough effect in the repeat runs; an effect the other way counts as inactive or inconclusive; also: nearly all actives have a fitted effect of over 55% in size). In short, it runs like this: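 Cytotoxicity was multiplexed with the Nrf2/ARE luciferase assay in the same wells. Stably transfected HaCaT keratinocytes were treated with test compounds for 23 h at 37 C. Cell viability was then measured by CellTiter-Fluor fluorescence.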
A general note: In qHTS, concentration-response curves come from the screen itself.

A short description of assay [2]: Nuclear factor erythroid 2-related factor 2/antioxidant responsive element (Nrf2/ARE) small molecule agonists: luciferase reporter gene qHTS assay in human keratinocytes (AID 1919969; also: nearly all actives have a fitted effect of over 35% in size). (In general: A reporter such as luciferase makes a cellular process visible.)
The target in assay [3] is Gonadotropin-releasing hormone receptor (Homo sapiens) (UniProt P30968). In words: Human gonadotropin-releasing hormone receptor (GnRHR) small molecule agonists, calcium flux assay in GnRHR-HEK293 cells (AID 1920063). Also: nearly all actives have a fitted effect of over 35% in size. In short, it runs like this: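 Agonist activity was measured as intracellular calcium flux in HEK293 cells engineered to stably express human GnRHR. After dye loading for 1 hour at 37 C, compounds in DMSO were added and fluorescence was followed for 3 minutes.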
For orientation: A change in cytosolic calcium serves as a functional read-out for many receptors and channels.

In assay [4] the target is KiSS-1 receptor (Homo sapiens) (UniProt Q969F8). In words: Human kisspeptin (KISS1R) small molecule agonists, calcium flux assay in KISS1R-HEK293 cells (AID 1920064; active = well fitted curve in the direction sought with a large enough effect in the repeat runs; an effect the other way counts as inactive or inconclusive). Summed up: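 Agonist activity is monitored as intracellular calcium rise in engineered HEK293 cells carrying human KISS1R. Cells are dye-loaded for 1 h at 37 C before compound addition, and fluorescence is recorded for 3 min.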

The nature of assay [5]: G protein-coupled receptor (GPCR) small molecule agonists, calcium flux assay: HEK293 wild type cell line counter screen (AID 1920065). In short, it runs like this:
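Seed cells, incubate 18 h (37 C, 5% CO2); add calcium dye, 1 h at 37 C; pin-transfer compounds, ATP control or DMSO; read fluorescence 480/540 nm each second for 3 min.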

Assay [6] in a line: p53 small molecule agonists, cell-based qHTS assay with human liver microsomes (AID 1963577).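 Also: p53 response element beta-lactamase reporter cells with liver microsomes plus NADPH.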 Summed up:
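Reporter activation was measured by LiveBLAzer fluorescence intensity in p53RE-bla cells, which had been exposed to compounds for 16 h at 37 C alongside 0.5 mg/mL human liver microsomes and 0.5 mg/mL NADPH (final concentrations).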

The nature of assay [7]: p53 small molecule agonists, cell-based qHTS assay with rat liver microsomes (AID 1963578). Summed up:
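Compound in DMSO added to p53RE-bla cells 5 h post-plating; rat microsomes/NADPH 0.5 mg/mL final; 16 h, 37 C; LiveBLAzer 2 h RT.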

Assay [8] can be described thus: p53 small molecule agonists, cell-based qHTS assay with human liver microsomes: qHTS cell viability counter screen (AID 1963579). Also: nearly all actives have a fitted effect of over 45% in size. Summed up:
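HLM-supplemented (0.5 mg/mL final) and NADPH-supplemented (0.5 mg/mL final) p53RE-bla cultures, 4,000 cells per well, were dosed with compounds in DMSO for 16 h at 37 C; luminescent ATP detection (CellTiter-Glo, 30 min, room temperature) quantified surviving cells.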

The nature of assay [9]: p53 small molecule agonists, cell-based qHTS assay with rat liver microsomes: qHTS cell viability counter screen (AID 1963580). Also: nearly all actives have a fitted effect of over 45% in size. Summed up:
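Cytotoxicity counter screen: intracellular ATP measured by CellTiter-Glo luminescence in the same wells as the beta-lactamase reporter read, on HCT-116 p53RE-bla cells exposed 16 h at 37 C to compounds with rat liver microsomes and NADPH, each 0.5 mg/mL final.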

Assay [10] in a line: p53 small molecule agonists, cell-based qHTS assay: qHTS cell viability counter screen (AID 1963581). Also: nearly all actives have a fitted effect of over 45% in size. In short, it runs like this: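 Viability was counter-screened in parallel with the p53 agonist reporter by measuring intracellular ATP luminescence in the same HCT-116 p53RE-bla wells after 16 h compound treatment at 37 C.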
Assay [11] concerns the target 5-hydroxytryptamine receptor 2A (Homo sapiens) (UniProt P28223). In words: 5-hydroxytryptamine receptor 2A (HTR2A) small molecule antagonists, cell-based qHTS assay (AID 1963586). Also: nearly all actives have a fitted effect of over 45% in size. Also: potency is read from the fitted curve at half-maximal effect. Summed up: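 CHO cells stably expressing human HTR2A were plated for 18 h at 37 C, then loaded with calcium dye for 1 h. Compounds were preincubated 5 min at room temperature before DOI (4 nM solution) was added. Kinetic fluorescence was read for 3 min.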

Assay [12] has the same target. In words: 5-hydroxytryptamine receptor 2A (HTR2A) small molecule agonists, cell-based qHTS assay (AID 1963587). Also: nearly all actives have a fitted effect of over 30% in size. Summed up: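 CHO cells stably expressing human HTR2A, plated 18 h, loaded with calcium dye 1 h at 37 C. Agonist mode: compounds added and intracellular calcium fluorescence recorded kinetically for 2 min at 1 sec intervals.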
In assay [13] the target is Muscarinic acetylcholine receptor M1 (Homo sapiens) (UniProt P11229). Put plainly: Cholinergic receptor muscarinic 1 (CHRM1) small molecule antagonists, cell-based qHTS assay (AID 1963588). Also: nearly all actives have a fitted effect of over 40% in size. In short, it runs like this: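 Compounds were tested at 15 concentrations in three independent runs. Dye-loaded CHRM1-CHO cells were exposed 5 min at room temperature before stimulation by acetylcholine added at 50nM. Intracellular calcium was read kinetically on FDSS for 3 min.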

The target is the same in assay [14]. In words: Cholinergic receptor muscarinic 1 (CHRM1) small molecule agonists, cell-based qHTS assay (AID 1963589). Also: nearly all actives have a fitted effect of over 35% in size. Summed up: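 Cells were plated and incubated 18 h at 37 C/5% CO2, loaded with calcium dye for 1 h at 37 C, then treated with compounds in DMSO. Fluorescence was recorded kinetically at 1 sec intervals.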
Assay [15] in a line: cAMP Responsive Elements (CRE) small molecule agonists, cell-based qHTS assay (AID 1963590). Summed up:
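Cells carrying a CRE-driven beta-lactamase reporter (HEK 293T) are seeded, incubated overnight (18 h), and treated with test compounds for 3 h at 37 C; reporter activity is then detected with a FRET substrate after 2 h at room temperature.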

Assay [16] can be described thus: cAMP Responsive Elements (CRE) small molecule antagonists, cell-based qHTS assay (AID 1963591; active = well fitted inhibition curve with a large enough effect in the signal ratio in the repeat runs, not every such curve was filed as active; the % refers to the signal ratio). Summed up: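 Cells (CRE-bla HEK 293T, DMEM with 10% dialyzed FBS and 25 mM HEPES) are seeded and incubated 18 h. Compounds are added with NKH477 agonist at 0.25 uM final for 3 h, then FRET substrate for 2 h.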
The target in assay [17] is Beta-2 adrenergic receptor (Homo sapiens) (UniProt P07550). Put plainly: Adrenergic beta2 receptor (ADRB2) small molecule antagonists, cell-based qHTS assay (AID 1963592). Also: series mostly up to about 92 µM; nearly all actives have a fitted effect of over 50% in size. Summed up:
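Assay format: CHO-ADRB2 cells, 18-20hr seeding at 37C/5% CO2, then compound plus 1nM isoproterenol agonist mix for 0.5hr RT. Homogeneous time-resolved fluorescence cAMP detection after 1hr, expressed as 665/615 nm ratio.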

Assay [18] addresses D(2) dopamine receptor (Homo sapiens) (UniProt P14416). Put plainly: Dopamine D2 receptor (DRD2) small molecule agonists, cell-based qHTS assay (AID 1963594). Also: nearly all actives have a fitted effect of over 35% in size. Summed up:
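HEK293 cells stably expressing human DRD2, pre-treated with PDE inhibitor Ro20-1724 (0.1 mM final) and compound 10 min at room temperature, then stimulated with NKH477 (200nM […]) for 30 min. cAMP read by HTRF (665/620 nm).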

Assay [19] shares this target. Put plainly: Dopamine D2 receptor (DRD2) small molecule antagonists, cell-based qHTS assay (AID 1963595; active = well fitted inhibition curve with a large enough effect in the signal ratio in the repeat runs, with a control signal flat; the % refers to the signal ratio). In short, it runs like this: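 In this cell-based antagonist screen, compounds act for 10 min at room temperature before a 30 min challenge with 12 nM quinpirole and 200 nM NKH477. cAMP is quantified by HTRF competition in DRD2-HEK293 cells containing 0.1 mM Ro20-1724.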

Assay [20] in a line: p53 small molecule agonists, cell-based qHTS assay (AID 1963582; active = well fitted activation curve with a large enough effect in the signal ratio in the repeat runs, not every such curve was filed as active; the % refers to the signal ratio). In short, it runs like this:
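Cells carrying a p53-responsive bla reporter are treated with test compounds for 16 h at 37 C; beta-lactamase activity is then detected with LiveBLAzer B/G FRET substrate after 2 h at room temperature.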

Chain of Beta-2 adrenergic receptor (Homo sapiens) (P07550 whole entry, looked up): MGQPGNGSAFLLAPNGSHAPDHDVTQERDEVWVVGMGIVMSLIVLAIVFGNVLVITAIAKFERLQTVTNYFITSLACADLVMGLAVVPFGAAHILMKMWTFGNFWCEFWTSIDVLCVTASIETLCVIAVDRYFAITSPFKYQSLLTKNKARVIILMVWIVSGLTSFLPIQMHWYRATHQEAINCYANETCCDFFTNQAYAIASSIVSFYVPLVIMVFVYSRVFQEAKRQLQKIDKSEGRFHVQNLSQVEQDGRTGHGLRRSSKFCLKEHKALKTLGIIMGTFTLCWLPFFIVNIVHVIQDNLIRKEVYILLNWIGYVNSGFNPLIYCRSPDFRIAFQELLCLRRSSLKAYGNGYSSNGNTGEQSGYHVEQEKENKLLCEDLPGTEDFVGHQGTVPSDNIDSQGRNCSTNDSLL
Chain of Muscarinic acetylcholine receptor M1 (Homo sapiens) (P11229 whole entry, looked up): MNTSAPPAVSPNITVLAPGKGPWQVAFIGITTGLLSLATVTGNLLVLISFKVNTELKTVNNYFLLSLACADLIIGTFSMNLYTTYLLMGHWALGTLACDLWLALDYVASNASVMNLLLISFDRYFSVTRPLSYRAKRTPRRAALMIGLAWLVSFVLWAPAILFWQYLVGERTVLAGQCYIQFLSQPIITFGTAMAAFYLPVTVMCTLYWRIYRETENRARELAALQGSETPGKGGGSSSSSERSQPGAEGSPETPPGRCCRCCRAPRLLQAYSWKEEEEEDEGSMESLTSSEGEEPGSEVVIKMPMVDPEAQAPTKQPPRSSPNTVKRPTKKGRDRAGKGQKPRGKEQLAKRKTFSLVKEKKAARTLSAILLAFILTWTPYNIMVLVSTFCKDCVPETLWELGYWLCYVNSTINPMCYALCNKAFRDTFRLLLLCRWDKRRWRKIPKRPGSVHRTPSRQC
Chain of Gonadotropin-releasing hormone receptor (Homo sapiens) (P30968 whole entry, looked up): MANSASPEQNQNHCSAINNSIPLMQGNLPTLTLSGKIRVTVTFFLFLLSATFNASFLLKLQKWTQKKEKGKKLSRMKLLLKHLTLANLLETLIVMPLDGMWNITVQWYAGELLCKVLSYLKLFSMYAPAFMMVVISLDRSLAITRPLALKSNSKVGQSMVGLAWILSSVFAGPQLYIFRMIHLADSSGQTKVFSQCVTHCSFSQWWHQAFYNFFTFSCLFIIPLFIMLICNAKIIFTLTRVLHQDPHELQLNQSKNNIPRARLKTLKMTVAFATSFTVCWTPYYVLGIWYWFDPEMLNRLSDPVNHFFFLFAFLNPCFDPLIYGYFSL
Chain of 5-hydroxytryptamine receptor 2A (Homo sapiens) (P28223 whole entry, looked up): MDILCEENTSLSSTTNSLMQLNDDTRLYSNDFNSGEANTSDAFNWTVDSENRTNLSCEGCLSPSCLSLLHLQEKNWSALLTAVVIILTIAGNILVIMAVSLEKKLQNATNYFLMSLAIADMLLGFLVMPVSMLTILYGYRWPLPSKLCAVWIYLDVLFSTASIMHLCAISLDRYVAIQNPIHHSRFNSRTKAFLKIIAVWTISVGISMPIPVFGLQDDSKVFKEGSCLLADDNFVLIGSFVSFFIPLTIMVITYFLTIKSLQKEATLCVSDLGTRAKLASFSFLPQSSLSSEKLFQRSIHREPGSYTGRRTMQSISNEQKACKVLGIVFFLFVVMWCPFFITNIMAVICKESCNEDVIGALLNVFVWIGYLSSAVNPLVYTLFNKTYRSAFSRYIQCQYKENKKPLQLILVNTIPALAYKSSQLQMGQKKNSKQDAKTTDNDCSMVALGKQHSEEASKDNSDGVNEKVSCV
Chain of D(2) dopamine receptor (Homo sapiens) (P14416 whole entry, looked up): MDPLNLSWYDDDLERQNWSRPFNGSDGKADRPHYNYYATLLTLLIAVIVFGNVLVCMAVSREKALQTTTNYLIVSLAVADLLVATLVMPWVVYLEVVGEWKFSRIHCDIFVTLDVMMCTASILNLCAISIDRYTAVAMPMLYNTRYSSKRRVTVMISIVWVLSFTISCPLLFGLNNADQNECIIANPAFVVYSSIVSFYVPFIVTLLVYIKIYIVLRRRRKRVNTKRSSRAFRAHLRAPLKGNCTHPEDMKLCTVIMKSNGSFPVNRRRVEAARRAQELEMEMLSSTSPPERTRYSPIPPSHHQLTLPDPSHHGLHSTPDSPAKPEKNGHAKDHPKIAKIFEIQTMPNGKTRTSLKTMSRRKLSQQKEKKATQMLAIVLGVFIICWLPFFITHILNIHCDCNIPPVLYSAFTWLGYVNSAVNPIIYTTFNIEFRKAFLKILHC
Chain of KiSS-1 receptor (Homo sapiens) (Q969F8 whole entry, looked up): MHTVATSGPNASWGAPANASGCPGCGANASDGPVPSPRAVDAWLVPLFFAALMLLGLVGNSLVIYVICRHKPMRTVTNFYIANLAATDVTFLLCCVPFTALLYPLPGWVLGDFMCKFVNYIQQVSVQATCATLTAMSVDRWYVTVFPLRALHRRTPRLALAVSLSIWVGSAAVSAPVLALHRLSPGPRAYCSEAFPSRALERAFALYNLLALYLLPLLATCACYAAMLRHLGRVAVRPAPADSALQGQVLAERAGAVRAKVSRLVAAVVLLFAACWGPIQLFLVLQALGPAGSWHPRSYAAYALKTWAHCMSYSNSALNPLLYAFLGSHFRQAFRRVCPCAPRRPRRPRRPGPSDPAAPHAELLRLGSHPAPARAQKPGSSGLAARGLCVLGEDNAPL

With `N#Cc1ccc(Cl)cc1`, the Potency entry in assay [1], in [2], in assay [3], in [4], in assay [5] and in assay [6] was “inactive” throughout. The Potency result in assay [7], in assay [8], in [9], in [10], in [11] and in assay [12] was “inactive” in each case. Besides, the Potency result in assay [13], in assay [14], in assay [15], in [16], in assay [17] and in [18] was “inactive” throughout. Besides, the Potency result in [19] is “inactive”.

As to `C=CCCC#N`, the Potency entry in assay [1], in assay [2], in [3], in assay [4], in assay [5] and in [6] was “inactive” throughout. In addition, the Potency entry in [7], in assay [8], in assay [9], in assay [10], in [20] and in assay [12] was “inactive” in each case. The Potency result in assay [13], in assay [14], in assay [16], in assay [17], in [18] and in assay [19] was “inactive” throughout.

With `BrCCc1ccccc1`, the Potency result in assay [1], in assay [2], in assay [3], in assay [4], in assay [5] and in assay [6] was “inactive” each time. Besides, the Potency result in [7], in [8], in assay [9], in [10], in [20] and in [12] was “inactive” in each case. Further, the Potency entry in [13], in assay [14], in [15], in assay [16], in assay [17] and in [18] was “inactive” in each case. In addition, in assay [19], the Potency entry was “inactive”.

Take `Cc1ccc2ccccc2c1`: the Potency result in [1], in [2], in [3], in assay [4], in assay [5] and in [6] was “inactive” each time. Besides, the Potency result in assay [7], in assay [8], in [9], in assay [10], in [11] and in assay [12] was “inactive” each time. For the same molecule, the Potency entry in [13], in [14], in assay [15], in [16], in assay [17] and in [19] was “inactive” throughout.

With `O=C(O)CCCc1ccc(N(CCCl)CCCl)cc1`, the Potency entry in [1], in [2], in [3], in [4], in [5] and in assay [6] was “inactive” each time. For the same molecule, the Potency result in [7], in assay [8], in [9], in assay [10], in assay [20] and in assay [15] was “inactive” throughout. The Potency result in [16], in assay [17], in assay [18] and in assay [19] was “inactive” each time.

`O=C(Cc1ccccc1)c1ccccc1`: the Potency result in [1], in [2], in [3], in [4], in [5] and in assay [6] was “inactive” throughout. The Potency result in [7], in assay [8], in assay [9], in [10], in assay [20] and in assay [12] was “inactive” each time. For the same molecule, the Potency entry in assay [13], in assay [14], in assay [16], in assay [17], in assay [18] and in assay [19] was “inactive” in each case.

Consider `Nc1ccc(-c2ccc(N)c(Cl)c2)cc1Cl`, for which the Potency result in [1], in [2], in assay [3], in assay [4], in assay [5] and in [6] was “inactive” throughout. Besides, the Potency result in assay [7], in assay [8], in assay [9], in [10], in assay [12] and in [13] was “inactive” in each case. For the same molecule, the Potency result in assay [14], in assay [15], in assay [16], in assay [17], in [18] and in assay [19] was “inactive” in each case. Besides, the Potency in assay [11] was 21.2 µM (active) and 17.5 µM (active) and 29.8 µM (active).

The values are drawn from PubChem BioAssay (Tox21).
